Records with an inconclusive call do not appear. Calls of active or inactive are those of the source. Unless noted, the call rests on the fitted dose curve; in most records, active means well fitted curve in the direction sought with a large enough effect in the repeat runs; inconclusive means weak or mixed curves; inactive means no such curve, though single readings can be large; an effect the other way counts as inactive or inconclusive.
Experiments:
[1] = qHTS assay to identify small molecule antagonists of the glucocorticoid receptor (GR) signaling pathway - cell viability counter screen (AID 720693); further: nearly all actives have a fitted effect of over 55% in size
[2] = qHTS assay for identifying genotoxic compounds that show differential cytotoxicity against isogenic chicken DT40 cell lines with known DNA damage response pathways - wild type cell line (AID 743012); further: nearly all actives have a fitted effect of over 60% in size
Outline: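 Parental DNA repair-proficient DT40 cells, 300 per well, were pre-incubated ~0.5 h at 37 C/5% CO2, pin-dosed with compounds in DMSO, then incubated 40 h. Viability was read as CellTiter-Glo luminescence after 30 min at room temperature.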

[3] = qHTS assay for identifying genotoxic compounds that show differential cytotoxicity against isogenic chicken DT40 cell lines with known DNA damage response pathways - Rad54/Ku70 mutant cell line (AID 743015); further: nearly all actives have a fitted effect of over 60% in size; further: potency means the concentration at half of the fitted maximal effect
[4] = qHTS assay to identify small molecule antagonists of the androgen receptor (AR) signaling pathway using the MDA cell line - cell viability counter screen (AID 743041; further: nearly all actives have a fitted effect of over 45% in size)
Outline: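 Viability counter screen run alongside the AR antagonist reporter: cells seeded 5 h before compound, R1881 added, 16 h incubation at 37C without CO2, fluorescent CellTiter-Fluor signal quantified.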

[5] = qHTS assay to identify small molecule antagonists of the thyroid receptor (TR) signaling pathway - cell viability counter screen (AID 743064); further: nearly all actives have a fitted effect of over 50% in size; further: potency means the concentration at half of the fitted maximal effect
Outline: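 Fluorescence from CellTiter-Fluor, added after 23.5 h exposure at 37 °C, reported viability of GH3.TRE-Luc cells co-treated with compound and 1 nM T3. Measured in the same wells as the luciferase TR readout.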

[6] = qHTS assay to identify small molecule antagonists of the thyroid receptor (TR) signaling pathway (AID 743065); further: nearly all actives have a fitted effect of over 55% in size; further: potency means the concentration at half of the fitted maximal effect
Outline: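 GH3.TRE-Luc rat pituitary cells carrying two TR response elements driving luciferase were plated for 4 h, given compound plus 1 nM T3 (final), and incubated 23.5 h at 37 C. ONE-Glo luminescence measured reporter inhibition; CellTiter-Fluor fluorescence tracked cytotoxicity.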

[7] = test system: thyroid hormone receptor (rat, GH3 cells); assay: qHTS assay to identify small molecule agonists of the thyroid receptor (TR) signaling pathway (AID 743066; calls by dose curve)
[8] = target: Estrogen receptor (Homo sapiens) (UniProt P03372); assay: qHTS assay to identify small molecule antagonists of the estrogen receptor alpha (ER-alpha) signaling pathway (AID 743069; active means well fitted curve in the direction sought with a large enough effect in the signal ratio in the repeat runs, not every such curve was filed as active; the % refers to the signal ratio)
Outline: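 Estradiol-stimulated ER-alpha-UAS-bla HEK293 cells, 18 hr compound exposure at 37C. LiveBLAzer B/G substrate, 2 hr RT, fluorescence read.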

[9] = qHTS assay to identify small molecule antagonists of the estrogen receptor alpha (ER-alpha) signaling pathway - cell viability counter screen (AID 743074; calls by dose curve;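 further: HEK293 cells carrying ER-alpha-UAS-bla reporter stimulated with 17beta-estradiol; nearly all actives have a fitted effect of over 45% in size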)
[10] = target: Estrogen receptor (Homo sapiens) (UniProt P03372); assay: qHTS assay to identify small molecule agonists of the estrogen receptor alpha (ER-alpha) signaling pathway (AID 743075; calls by dose curve)
[11] = target: Estrogen receptor (Homo sapiens) (UniProt P03372); assay: qHTS assay to identify small molecule agonists of the estrogen receptor alpha (ER-alpha) signaling pathway using the BG1 cell line (AID 743079); further: nearly all actives have a fitted effect of over 20% in size; further: potency means the concentration at half of the fitted maximal effect
[12] = qHTS assay to identify small molecule antagonists of the estrogen receptor alpha (ER-alpha) signaling pathway using the BG1 cell line (AID 743080; calls by dose curve;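 further: BG1 cells stimulated with 17beta-estradiol alongside compound; series mostly up to about 70 µM; nearly all actives have a fitted effect of over 25% in size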)
Outline: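 Quantitative HTS on the Tox21 10K library: BG1 cells with endogenous ER-alpha and ERE-luciferase reporter, 17beta-estradiol stimulation, 21.5 h compound exposure, luminescence endpoint with parallel fluorescence cytotoxicity counter-read.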

[13] = qHTS assay to identify small molecule antagonists of the estrogen receptor alpha (ER-alpha) signaling pathway using the BG1 cell line - cell viability counter screen (AID 743081);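 further: compound given together with 17beta-estradiol as the ER stimulus; series mostly up to about 70 µM; nearly all actives have a fitted effect of over 45% in size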
Aromatase (Homo sapiens) = Aromatase (Homo sapiens) (UniProt P11511); assay: qHTS assay to identify aromatase inhibitors (AID 743083); further: series mostly up to about 70 µM; nearly all actives have a fitted effect of over 55% in size
[14] = qHTS assay to identify aromatase inhibitors - cell viability counter screen (AID 743084);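 further: cells stimulated with testosterone during compound exposure; nearly all actives have a fitted effect of over 55% in size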
[15] = qHTS assay to identify small molecule antagonists of the androgen receptor (AR) signaling pathway - cell viability counter screen (AID 743033; further: nearly all actives have a fitted effect of over 45% in size)
[16] = qHTS assay for identifying genotoxic compounds that show differential cytotoxicity against isogenic chicken DT40 cell lines with known DNA damage response pathways - Rev3 mutant cell line (AID 743014); further: nearly all actives have a fitted effect of over 55% in size; further: potency means the concentration at half of the fitted maximal effect
[17] = target: Androgen receptor (Homo sapiens) (UniProt P10275); assay: qHTS assay to identify small molecule antagonists of the androgen receptor (AR) signaling pathway (AID 743035; active means well fitted inhibition curve with a large enough effect in the signal ratio in the repeat runs, not every such curve was filed as active; the % refers to the signal ratio)
Outline: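 HEK293 cells stably carrying a UAS-driven beta-lactamase reporter (AR-UAS-bla GripTite) were plated for 4 h at 37C, then given compound and the agonist R1881 and incubated 16 h. Reporter activity was read by LiveBLAzer B/G FRET fluorescence after 2 h at room temperature.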

[18] = target: Androgen receptor (Homo sapiens) (UniProt P10275); assay: qHTS assay to identify small molecule agonists of the androgen receptor (AR) signaling pathway (AID 743036; active means well fitted activation curve with a large enough effect in the signal ratio in the repeat runs, with a control signal flat, not every such curve was filed as active; the % refers to the signal ratio)
Outline: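 Fluorescence from a beta-lactamase FRET substrate served as read-out in AR-UAS-bla GripTite HEK293 cells. Cells were treated with DMSO-dissolved compounds for 16 h at 37C, then with LiveBLAzer B/G substrate for 2 h at room temperature.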

[19] = target: Androgen receptor (Homo sapiens) (UniProt P10275); assay: qHTS assay to identify small molecule agonists of the androgen receptor (AR) signaling pathway using the MDA cell line (AID 743040; further: nearly all actives have a fitted effect of over 20% in size)
Outline: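 Luminescence from ONE-Glo, read after 30 min at room temperature, reflects MMTV-driven luciferase in MDA-kb2 cells (AR- and GR-responsive). Treatment lasted 16 h at 37C, 0% CO2.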

Measured: Potency

Chain of Aromatase (Homo sapiens) (P11511 whole entry, looked up): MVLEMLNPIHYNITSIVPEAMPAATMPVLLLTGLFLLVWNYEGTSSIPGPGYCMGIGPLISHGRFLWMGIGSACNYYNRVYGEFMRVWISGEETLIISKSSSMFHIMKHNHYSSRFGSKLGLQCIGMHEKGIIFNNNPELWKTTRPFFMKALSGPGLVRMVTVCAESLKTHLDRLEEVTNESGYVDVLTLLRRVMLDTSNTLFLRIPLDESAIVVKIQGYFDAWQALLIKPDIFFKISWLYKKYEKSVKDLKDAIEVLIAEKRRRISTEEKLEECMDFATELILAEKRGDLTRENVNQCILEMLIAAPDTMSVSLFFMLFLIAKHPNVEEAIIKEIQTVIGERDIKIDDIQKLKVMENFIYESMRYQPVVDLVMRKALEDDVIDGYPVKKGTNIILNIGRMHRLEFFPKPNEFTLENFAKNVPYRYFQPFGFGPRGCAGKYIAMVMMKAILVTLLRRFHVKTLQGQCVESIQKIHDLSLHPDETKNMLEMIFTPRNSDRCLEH
Chain of Estrogen receptor (Homo sapiens) (P03372 whole entry, looked up): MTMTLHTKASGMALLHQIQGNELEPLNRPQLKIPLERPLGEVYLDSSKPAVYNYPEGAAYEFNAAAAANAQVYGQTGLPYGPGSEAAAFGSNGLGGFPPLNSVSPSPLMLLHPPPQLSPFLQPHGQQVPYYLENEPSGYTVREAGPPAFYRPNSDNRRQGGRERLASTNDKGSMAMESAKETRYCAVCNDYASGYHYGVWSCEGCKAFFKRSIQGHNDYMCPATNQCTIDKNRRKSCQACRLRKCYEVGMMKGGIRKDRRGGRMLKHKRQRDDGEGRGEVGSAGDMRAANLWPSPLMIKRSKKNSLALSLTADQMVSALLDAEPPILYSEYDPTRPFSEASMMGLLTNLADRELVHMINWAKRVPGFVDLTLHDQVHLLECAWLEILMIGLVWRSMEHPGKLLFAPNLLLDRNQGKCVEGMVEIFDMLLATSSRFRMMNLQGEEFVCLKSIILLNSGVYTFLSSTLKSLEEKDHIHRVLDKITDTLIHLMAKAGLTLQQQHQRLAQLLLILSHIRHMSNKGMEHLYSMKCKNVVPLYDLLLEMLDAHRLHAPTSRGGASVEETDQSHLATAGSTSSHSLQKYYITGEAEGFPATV
Chain of Androgen receptor (Homo sapiens) (P10275 whole entry, looked up): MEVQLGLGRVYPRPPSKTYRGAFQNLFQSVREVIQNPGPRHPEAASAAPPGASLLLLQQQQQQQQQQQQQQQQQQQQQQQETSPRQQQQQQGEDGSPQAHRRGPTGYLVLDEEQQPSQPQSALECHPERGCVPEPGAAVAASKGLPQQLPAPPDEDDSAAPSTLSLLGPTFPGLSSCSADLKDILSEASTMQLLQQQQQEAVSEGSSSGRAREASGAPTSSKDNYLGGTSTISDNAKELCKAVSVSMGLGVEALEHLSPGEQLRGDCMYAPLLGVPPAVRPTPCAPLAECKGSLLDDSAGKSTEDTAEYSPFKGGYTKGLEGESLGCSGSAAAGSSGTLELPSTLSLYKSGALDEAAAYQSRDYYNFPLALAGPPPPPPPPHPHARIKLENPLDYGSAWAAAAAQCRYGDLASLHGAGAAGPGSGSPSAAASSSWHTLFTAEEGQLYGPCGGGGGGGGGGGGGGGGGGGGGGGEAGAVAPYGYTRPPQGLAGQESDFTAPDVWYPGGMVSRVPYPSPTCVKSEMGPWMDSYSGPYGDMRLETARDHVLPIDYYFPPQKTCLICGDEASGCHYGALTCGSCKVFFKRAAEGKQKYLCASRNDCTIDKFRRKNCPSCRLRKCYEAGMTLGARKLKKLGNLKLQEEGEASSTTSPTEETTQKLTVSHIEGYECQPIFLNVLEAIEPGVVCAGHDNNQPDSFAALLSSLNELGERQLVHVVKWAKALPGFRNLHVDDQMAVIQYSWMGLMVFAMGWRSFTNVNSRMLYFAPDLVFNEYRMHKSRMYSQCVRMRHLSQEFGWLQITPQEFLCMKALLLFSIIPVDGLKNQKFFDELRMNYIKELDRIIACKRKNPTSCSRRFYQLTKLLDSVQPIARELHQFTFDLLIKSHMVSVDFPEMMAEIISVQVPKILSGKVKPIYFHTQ

CC1=C(O)C(=O)C(C)O1 (stereo not given)
not listed: [15] | [16] | [17] | [18] | [19]
inactive: all other assays above

[O]=[Mo](=[O])=[O]
not listed: [4] | [16] | [17] | [18] | [19]
inactive: all other assays above

CC(O)CC(C)O (stereo not given)
inactive: [1] | [2] | [15] | [4] | [5] | [6] | [7] | [9] | [13] | Aromatase (Homo sapiens) | [14]

CC(O)COC(C)(C)C (stereo not given)
inactive: [1] | [2] | [4] | [5] | [6] | [7] | [9] | [13] | Aromatase (Homo sapiens) | [14]

CC(=O)CCC1=C(C)CCCC1(C)C
inactive: [1] | [2] | [5] | [6] | [7] | [9] | [11] | [12] | [13] | Aromatase (Homo sapiens) | [14]

OCC1(CO)COCOC1
not listed: [2] | [8] | [10] | [11] | [12] | [17] | [18] | [19]
inactive: all other assays above

CC(C)C1OCCN1CCOC(=O)NCCCCCCNC(=O)OCCN1CCOC1C(C)C (stereo not given)
not listed: [3] | [15] | [16]
inactive: all other assays above

CCCCCCCCCCCCCBr
active: [16] 54.3 µM
not listed: [2] | [8] | [10] | [11] | [12] | [17] | [18] | [19]
inactive: all other assays above

Cc1cccc(Cl)c1
inactive: [1] | [2] | [15] | [4] | [5] | [6] | [7] | [9] | [13] | Aromatase (Homo sapiens) | [14]

c1ccc(-c2nn[nH]n2)cc1
not listed: [2] | [8] | [17] | [18] | [19]
inactive: all other assays above

CCO[Si](CC)(OCC)OCC
not listed: [2] | [3] | [4] | [18]
inactive: all other assays above

O=C(Cl)c1ccccc1[N+](=O)[O-]
not listed: [1] | [3] | [5] | [8] | [10] | [11] | [12]
inactive: all other assays above

O=C(O)CONC(=O)c1ccccc1
inactive: [1] | [3] | [15] | [5] | [6] | [7] | [9] | [13]

O=C(NCN1CCOCC1)c1cnccn1
not listed: [1]
inactive: all other assays above

c1ccc2cnccc2c1
active: [16] 30.6 µM | [3] 54.5 µM
not listed: [2] | [5] | [17] | [18] | [19]
inactive: all other assays above

COc1cc2c(cc1OC)C(=O)C(CC1CCN(Cc3ccccc3)CC1)C2 (stereo not given)
active: [6] 26.6 µM | [11] 26.6 µM
not listed: [2] | [3] | [5] | [8] | [12] | [16] | [17]
inactive: all other assays above

NCC1(Cc2noc(=O)[nH]2)CCCCC1
not listed: [2] | [5] | [6] | [7] | [16] | [17] | [18] | [19]
inactive: all other assays above

CC1CC(=O)CC(C)(C)C1 (stereo not given)
not listed: [1] | [15] | [17] | [18] | [19]
inactive: all other assays above

CC(=O)OC1CCCCC1C(C)(C)C (stereo not given)
not listed: [2] | [15] | [18]
inactive: all other assays above

C=C(C)[C@@H]1CC=C(C)CC1
active: [16] 68.6 µM
inactive: [1] | [4] | [5] | [8] | [9] | [10] | [12] | [13] | Aromatase (Homo sapiens) | [14]

COC(=O)c1ccccc1C(=O)O
not listed: [2] | [4] | [17] | [18] | [19]
inactive: all other assays above

CC(=O)CC(=O)OC(C)(C)C
not listed: [1] | [11] | [18]
inactive: all other assays above

O=C[O][Al]([O]C=O)[O]C=O
not listed: [2] | [3] | [4] | [16] | [17] | [18] | [19]
inactive: all other assays above

C=CCN1C[C@H](C(=O)N(CCCN(C)C)C(=O)NCC)C[C@@H]2c3cccc4[nH]cc(c34)C[C@H]21
inactive: [1] | [16] | [15] | [8] | [9] | [10] | [11] | [12] | Aromatase (Homo sapiens) | [14]
active: [5] 3.76 µM

Cn1c(=O)c2[nH]c(Br)nc2n(C)c1=O
active: [6] 26.6 µM
inactive: [1] | [16] | [3] | [15] | [4] | [7] | [9] | [13] | Aromatase (Homo sapiens) | [14]

CCCC(CC)c1ccccc1 (stereo not given)
not listed: [2] | [16] | [17] | [18] | [19]
inactive: all other assays above

OCCN1CCOCC1
not listed: [2] | [8] | [9] | [15] | [17] | [18] | [19]
inactive: all other assays above

COc1ccc2c(c1)c1c3n2CCN(C)C3=NCC1
not listed: [2] | [3] | [16] | [18]
inactive: all other assays above

C=C(C)[C@@H]1CC=C(C)C(=O)C1
inactive: [1] | [16] | [4] | [5] | [6] | [7] | [9] | [13] | Aromatase (Homo sapiens) | [14]

CN(C)C(C)(C)CO
active: [11] 77 µM
not listed: [2] | [3] | [16] | [17] | [18] | [19]
inactive: all other assays above

CC(C)c1ccc(C=O)cc1
not listed: [2] | [4] | [5] | [17] | [18] | [19]
inactive: all other assays above

CCC(C)C(C)=O (stereo not given)
active: [11] 67 µM
not listed: [1] | [15] | [16] | [17] | [18] | [19]
inactive: all other assays above

CCCCCCC1(C)CCC(=O)O1 (stereo not given)
not listed: [2] | [3] | [9] | [15] | [17] | [18] | [19]
inactive: all other assays above

CCCC(=O)OCCC(C)CCC=C(C)C (stereo not given)
inactive: [1] | [15] | [4] | [6] | [7] | [9] | [13] | Aromatase (Homo sapiens) | [14]

COC(=O)CCCCC(=O)O
not listed: [2] | [3] | [15] | [17] | [18] | [19]
inactive: all other assays above

N[C@@H](Cc1ccc(O)cc1)C(=O)O
inactive: [1] | [15] | [4] | [5] | [6] | [7] | [9] | [13] | Aromatase (Homo sapiens) | [14]

O=Cc1ccccc1Cl
inactive: [2] | [16] | [3] | [15] | [5] | [6] | [7] | [9] | [13] | Aromatase (Homo sapiens)

O=C(O)CNC(=O)CNC(=O)CNC(=O)CSC(=O)c1ccccc1
not listed: [2] | [16] | [17] | [18] | [19]
inactive: all other assays above

Cc1ccc(C)c([N+](=O)[O-])c1
not listed: [1] | [8] | [10] | [11] | [12] | [17] | [18] | [19]
inactive: all other assays above

CN1CCOC(c2ccccc2)c2ccccc2C1 (stereo not given)
inactive: [1] | [16] | [5] | [6] | [7] | [9] | [13] | Aromatase (Homo sapiens) | [14]

OCC(O)CN1CCN(c2ccccc2)CC1 (stereo not given)
inactive: [1] | [16] | [3] | [6] | [7] | [9] | [13] | Aromatase (Homo sapiens) | [14]

C=C(C)c1cccc(C(C)(C)N=C=O)c1
not listed: [2] | [3] | [16] | [17] | [18] | [19]
inactive: all other assays above

Cc1ccnc(N)c1
inactive: [1] | [15] | [4] | [5] | [6] | [7] | [9] | [13] | Aromatase (Homo sapiens) | [14]
active: [16] 48.6 µM | [3] 48.6 µM

ONc1ccccc1
active: [11] 60.5 µM
not listed: [1] | [2] | [4] | [12] | [16] | [17] | [18] | [19]
inactive: all other assays above
